Test results: PubChem BioAssay (NCI)
Where “and” joins values, the source holds several entries; their conditions need not be identical. Equal values may be shown once. Compounds without any hit were thinned out: in the full panel of roughly 79,000, 15% have a hit. Calls of active or inactive are those of the source. No stated cut-off is given here; in the data, active means growth inhibition above about 70%; inactive means the rest.

What was measured:
[1] = NCI Yeast Anticancer Drug Screen. Data for the rad50 strain (AID 155);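 further: 0% = growth of vehicle-only cultures of the same strain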; conditions: S. cerevisiae rad50 strain growth inhibition, hits give high values; at 50.0 µM unless noted
In short: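 Yeast carrying a defined DNA repair defect were exposed to test compounds, and growth was compared with vehicle-treated controls to give percent inhibition.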

[2] = NCI Yeast Anticancer Drug Screen. Data for the mec2-1 strain (AID 157); conditions: S. cerevisiae mec2-1 strain, hits give high values; at 50.0 µM unless noted
In short: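 Strain: mec2-1 (DNA repair/cell cycle alteration). Compound exposure, then growth measured; inhibition expressed relative to vehicle.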

[3] = NCI Yeast Anticancer Drug Screen. Data for the sgs1 mgt1 strain (AID 161);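 further: 0% = growth of cultures given vehicle only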; conditions: S. cerevisiae sgs1 mgt1 strain, hits give high values; at 50.0 µM unless noted
In short: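 Mutant yeast exposed to compound; growth scored against vehicle-only wells.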

[4] = NCI Yeast Anticancer Drug Screen. Data for the cln2 rad14 strain (AID 165);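 further: 0% = growth equal to vehicle treated cultures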; conditions: S. cerevisiae cln2 rad14 strain, hits give high values; at 50.0 µM unless noted
In short: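 Compounds are applied to the cln2 rad14 yeast strain, and growth is then compared with that of vehicle-treated cultures to give inhibition.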

[5] = NCI Yeast Anticancer Drug Screen. Data for the bub3 strain (AID 167); conditions: S. cerevisiae bub3 mutant strain, hits give high values; at 50.0 µM unless noted
In short: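 Compounds were applied to a genetically altered yeast strain carrying a cell-cycle control defect. Growth inhibition was scored against vehicle-treated controls.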

[6] = NCI Yeast Anticancer Drug Screen. Data for the mlh1 rad18 strain (AID 175); conditions: S. cerevisiae mlh1 rad18 strain growth inhibition, hits give high values; at 50.0 µM unless noted
In short: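 Read-out is yeast growth inhibition, calculated against vehicle-only controls. The compound was applied to a strain engineered with DNA damage repair alterations.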

Measured: growth inhibition

NC(=O)CSc1c2cc(O)ccc2nc2ccc(O)cc12
inactive: [1] -17.8% | [2] -6.95% | [3] -12.6% | [4] 37.5% | [5] -19.4% | [6] 26.7%

Cc1[nH]c(=O)cc2c1[nH]c1ccccc12
inactive: [1] -0.4% | [2] -6.7% | [3] -0.15% | [4] -44.2% | [5] 1.3% | [6] -1.05%

O=C(NCCS)C(=O)NCCS
inactive: [1] -1.55% | [2] 7.9% | [3] 3.65% | [4] 9.7% | [5] -12.7% | [6] -10.2%

OCCN1CCN=C1Cc1ccccc1
inactive: [1] 4.75% | [2] 11.9% | [3] 8.05% | [4] 14.2% | [5] -2.1% | [6] 29.4%

CCCc1onc(-c2noc(CCC)c2CC)c1CC
inactive: [1] 15.8% | [2] -6.65% | [3] -1.9% | [4] 9.85% | [5] -19.4% | [6] 15.7%

COc1cc(C2c3cc4c(cc3OC(N3CCOCC3)C2C)OCO4)cc(OC)c1O (stereo not given)
inactive: [1] -17.1% | [2] -25.8% | [3] -23.3% | [4] -12.5% | [5] -8.95% | [6] -8%

C=CCCCC12CCCc3cccc(c31)NC2=O (stereo not given)
inactive: [1] 48.7% | [2] 17.4% | [3] 24.8% | [4] 48% | [5] 46.5% | [6] 34.6%

CCCCC/C([O-])=C1/C(=O)N(c2ccccc2)N=C1C.CCCCC/C([O-])=C1/C(=O)N(c2ccccc2)N=C1C.[Cu+2]
inactive: [1] 2.1% | [2] 0.75% | [3] -13.7% | [4] -6.1% | [5] -2.75% | [6] 7.75%

CN(C)CC1(C)CC/C(=C\c2ccc3c(c2)OCO3)C1=O (stereo not given)
inactive: [1] 58.4% | [2] 30.4% | [3] 45% | [4] 51.9% | [5] 29.9% | [6] 56%

Cc1ccc(S(=O)(=O)NC(CCC(=O)N2CCOCC2)C(=O)O)cc1 (stereo not given)
inactive: [1] -18.1% | [2] -4% | [3] 7.15% | [4] -57.9% | [5] 24.8% | [6] 8.6%

Cc1ccc(C)n1-n1c(Cc2ccccc2)n[nH]c1=O
inactive: [1] -21.8% | [2] -19.3% | [3] -15.1% | [4] 2.75% | [5] -31.8% | [6] -12.7%

CCOc1ccc(OCC)cc1
inactive: [1] 3.6% | [2] -0.65% | [3] -9.05% | [4] -29.3% | [5] -11.1% | [6] 4.65%

COc1ccc(C2CC(=O)N(c3ncccn3)C(=O)C2)cc1
inactive: [1] 14.5% | [2] 8.4% | [3] 10% | [4] -13.7% | [5] -12.3% | [6] 5.25%

O=C1CN(Cc2ccc3c(c2)OCO3)NO1
inactive: [1] 15.3% | [2] -1.25% | [3] -17.4% | [4] -4.5% | [5] -9.35% | [6] -26.5%

COc1cc(/C=C/c2ccc(N(C)C)cc2)oc(=O)c1
inactive: [1] 21.5% | [2] 5.45% | [3] 26.6% | [4] 6.85% | [5] 5.65% | [6] 0.25%

COC(=O)Nc1ccc(Cc2ccc(NC(=O)OC)cc2)cc1
inactive: [1] 26.1% | [2] 7.35% | [3] 27.5% | [4] 15.7% | [5] 33.5% | [6] 29.6%

NC(=O)c1ccc[n+]([O-])c1
inactive: [1] 15.1% | [2] -0.5% | [3] 6.35% | [4] 6.6% | [5] 2.65% | [6] -1.75%

CCCCC(OC(=O)c1ccccc1)c1cc(OC(=O)c2ccccc2)c2c(c1OC(=O)c1ccccc1)CC(C)=C(C)C2 (stereo not given)
active: [1] 84% | [3] 99%
inactive: [2] 49.6% | [4] 53.4% | [5] 48.2% | [6] 56.2%

COc1ccc2cc1Oc1ccc(cc1)C[C@H]1c3cc(c(OC)cc3CCN1C)Oc1c(OC)c(OC)cc3c1[C@H](C2)N(C)CC3
inactive: [1] 27.1% and 23.9% | [2] 12.3% and -23.1% | [3] -15.9% and 5.7% | [4] -26.3% and 4.5% | [5] -6.4% and 19.7% | [6] -31.4% and -38.9%

Cc1nc2cnc(=Nc3ccccc3)nc-2n(-c2ccccc2)c1C
inactive: [1] -1.15% | [2] -1.55% | [3] -0.65% | [4] 56.9% | [5] 5.15% | [6] -7.9%
